PubChem BioAssay AID624330 (Southern Research Specialized Biocontainment Screening …, 2012)
Out of some 340,000 compounds screened, about 2,100 (0.62%) were called active.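 How the source made its calls: active means first-screen hits whose inhibition reached a set limit at any dose in the follow-up dose series; inconclusive means inhibition above the set first-screen limit but never retested; inactive means the rest.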 Not all results are given here. Entries with a potency or affinity are not part of this list. Square brackets hold non-standard residues; d marks the D form. Peptide text beside a SMILES is read from it. * marks the point of attachment. ξ: configuration not given here. Cbz = O=C(OCc1ccccc1)*; ξP = O=C(O)C1CCCN1

target: Rac GTPase-activating protein 1 (Homo sapiens) (UniProt Q9H0H5); experiment: MgcRacGAP GTPase-activating activity inhibitors, confirmation, biochemical, ADP Hunter fluorescence, primary and confirmatory (AID 624330); conditions: MgcRacGAP-stimulated Rac1 GTP hydrolysis, at 30 µM, stronger effect = higher value, GST-tagged Rac1 F28L mutant substrate;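 further: fluorescence reports GDP produced by GAP-driven GTP hydrolysis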
Sequence (Q9H0H5 whole entry, looked up): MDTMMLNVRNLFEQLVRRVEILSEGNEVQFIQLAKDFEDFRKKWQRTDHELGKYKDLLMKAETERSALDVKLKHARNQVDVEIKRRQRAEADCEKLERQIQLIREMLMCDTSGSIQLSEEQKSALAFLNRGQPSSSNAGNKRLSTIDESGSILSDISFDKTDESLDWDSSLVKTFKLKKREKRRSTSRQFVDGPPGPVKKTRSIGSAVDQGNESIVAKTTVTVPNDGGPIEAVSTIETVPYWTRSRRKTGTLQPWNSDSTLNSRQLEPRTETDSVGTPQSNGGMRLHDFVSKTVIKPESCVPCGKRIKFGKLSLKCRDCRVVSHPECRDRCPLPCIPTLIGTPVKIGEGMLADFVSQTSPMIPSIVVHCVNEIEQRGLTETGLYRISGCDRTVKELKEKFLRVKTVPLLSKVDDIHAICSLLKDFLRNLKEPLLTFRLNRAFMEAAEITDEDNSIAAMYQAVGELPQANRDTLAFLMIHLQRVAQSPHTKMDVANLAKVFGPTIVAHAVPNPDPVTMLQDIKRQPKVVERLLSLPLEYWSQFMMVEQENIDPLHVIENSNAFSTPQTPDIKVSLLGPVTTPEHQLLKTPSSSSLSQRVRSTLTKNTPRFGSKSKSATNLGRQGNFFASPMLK

inhibition, inactive:
Cc1ccc(OCCNC(=O)c2ccc(C)cc2)cc1 -0.09%
CCN1C(=O)C(NC(C)=O)c2cc(Br)ccc21 (stereo not given) 1.35%
CCOc1ccc(NC(=O)CN(C)C(=O)Cc2n[nH]c(=O)c3ccccc23)cc1OCC 3.38%
COc1ccccc1CN(C)C(=O)c1cccc(S(=O)(=O)N2CCCC2)c1 5.67%
Cc1cc(C)c(Nc2n[nH]c(=S)s2)cc1C 29.6%
Cc1cccc(C)c1Nc1n[nH]c(=S)s1 13.1%
COc1ccccc1N1C(=O)S/C(=C\c2cc(C)n(C)c2C)C1=O -0.75%
N#Cc1ccc[n+](CC(=O)c2ccc(NC(=O)c3ccccc3)cc2)c1 3.28%
c1cc2c3c(cccc3c1)NC1(CCCC1)N2 -1.27%
c1cc2c3c(cccc3c1)NC1(CCC3(CC1)Nc1cccc4cccc(c14)N3)N2 29.5%
COc1cc(OC)cc(N(C(=O)c2ccco2)C(C(=O)NC2CCCC2)c2ccc(N3CCOCC3)cc2)c1 (stereo not given) 3.31%
O=C(NC1CCCC1)C(c1ccncc1)N(C(=O)Cc1cccs1)c1ccc(F)cc1 (stereo not given) -2.61%
ON=C1c2ccccc2-c2ccccc21 4.05%
Nc1ccc2c(c1)C(=NO)c1ccccc1-2 14.6%
ON=C1c2ccccc2-c2ccc(Br)cc21 0.43%
ON=C1c2ccccc2-c2ccc(F)cc21 -0.77%
COCCCNc1nc2nonc2nc1NCCSC -2.05%
Cc1cc(SCc2ccc(Cl)c(Cl)c2)nc(=O)[nH]1 13.6%
CC(C)(C)C(=O)Nc1ccc(C(=O)N/N=C/C2CC3C=CC2C3)cc1 (stereo not given) 8.37%
COC(=O)CNC(=O)C1CCCN1C(=O)CNC(=O)OCc1ccccc1 (stereo not drawn) (Cbz-Gly-[ξP]-Gly-OMe) 7.71%
CC(C)C(C)NC(=O)CN1C(=O)NC2(CCc3ccccc3C2)C1=O (stereo not given) 2.87%
CCC(=O)c1ccc(OCc2ccc(C(=O)c3ccccc3)cc2)cc1 6.28%
COc1cccc(NC(=O)c2sc3nc4n(c(=O)c3c2C)CCC4)c1 -4.45%
O=C(CCC1CCCC1)Nc1cccn(Cc2ccccc2Br)c1=O 2.13%
CCOC(=O)c1cc(C)n(Cc2ccccc2)c1C -2.73%
CCOC(=O)c1sc(=S)n(Cc2ccccc2)c1C 8.11%
Cc1noc(C)c1COc1ccccc1C(=O)NNC(=O)c1ccccc1 11.8%
N#C/C(=N\Nc1cccc(F)c1)C(=N)N1CCCCCC1 15.4%
O=C1c2ccccc2NC(c2ccccc2)N1/N=C/c1ccccc1 (stereo not given) 12.7%
Cc1ccc(/C=N/N2C(=O)c3ccccc3NC2c2ccc(C)cc2)cc1 (stereo not given) 7.64%
COc1ccc(Cn2nnnc2C(c2ccccn2)N2CCN(c3cc(Cl)ccc3C)CC2)cc1 (stereo not given) 3.5%
CCOC(=O)c1[nH]c2ccccc2c1NC(=O)COC 4.84%
CCOC(=O)c1[nH]c2ccccc2c1N=CN(C)C 27.9%
Cc1cccc(NC(=O)COC(=O)c2n[nH]c3ccccc23)c1C 4.6%
CCCC(=O)Nc1c(C(=O)OCC)[nH]c2ccccc12 4.51%
CCOC(=O)c1[nH]c2ccccc2c1NC(=O)C(C)(C)C 5.02%
CCOC(=O)c1[nH]c2ccccc2c1N=CN(CC)CC 14.9%
CCOC(=O)c1[nH]c(C)c(C(=O)Nc2ccccc2C)c1C 6.7%
CCCCNC(=O)Nc1c(C(=O)OCC)[nH]c2ccccc12 5.71%
O=C(CCCn1c(=O)c2sccc2n(CC(=O)OCc2ccccc2)c1=O)NCc1ccco1 6.92%
O=C(NCc1nnc2c(C(F)(F)F)cc(Cl)cn12)c1cccnc1 9.23%
CC(OC(=O)Cc1ccsc1)C(=O)Nc1ccc(C(N)=O)cc1 (stereo not given) 2.18%
O=C(NC(=S)N(Cc1ccccc1)c1ccccn1)C1CCCCC1 7.13%
COc1ccccc1NC(=O)NCc1ccccc1F 5.13%
O=C(c1ccccc1)N1CCCC(C(=O)N2CCCCCC2)C1 (stereo not given) -4.85%
CCCn1ccc2c(OCC(=O)Nc3ccc(NC(C)=O)cc3)cccc2c1=O -3.32%
O=C(c1cc(Cl)ccc1OCc1ccccc1)N1CCOCC1 6.74%
CC(Oc1ccccc1)C(=O)NNC(=O)c1ccccn1 (stereo not given) 3.78%
COc1ccc([C@H]2CC(=O)C=C(c3ccccc3-c3ccccc3)C2)cc1 0.94%
CCCC/C(O)=C1\C(=O)CC(C)(C)CC1=Nc1ccc(OC)cc1 3.47%
O=C(Nc1ccc(F)cc1)Nc1nnc(Cc2ccccc2)s1 2.79%
COc1ccc(/C=N/NC(=O)CCc2n[nH]c(=O)[nH]c2=O)cc1OC 4.75%
COc1cc(/C=N/NC(=O)CSc2cc(C)c(Br)cc2C)ccc1O 15.9%
COc1ccc(/C=N/NC(=O)CNc2n[nH]c(=O)[nH]c2=O)cc1OC 10.5%
CCOc1cc(/C=N/NC(=O)COc2nc(C)cc(COC)c2C#N)ccc1O 16.6%
COc1cc(/C=N/NC(=O)CCc2c(C)n[nH]c2C)ccc1O 3.71%
COc1cc(/C=N/NC(=O)C(C)Nc2n[nH]c(=O)[nH]c2=O)cc(OC)c1O (stereo not given) 11.1%
COc1cc(/C=N/NC(=O)c2cc(-c3ccccc3)nc3ccccc23)ccc1O 21.3%
COc1ccc(C=NNC(=O)CCCC(=O)NN=Cc2ccc(OC)c(OC)c2)cc1OC 2.12%
CC(=O)c1ccc2ccccc2c1OC(=O)c1ccncc1 6.45%
CSc1sc(-c2ccnc(SCC(=O)C(C)(C)C)n2)c2c1C(=O)CC(C)(C)C2 13.4%
CCn1c(SCC(=O)Nc2ccc(F)cc2)nc2ccccc2c1=O 0.4%
Cc1ccc(C(=O)N2CCC(C(=O)NCc3ccco3)CC2)cc1 5.06%
COc1cc(OC)cc(C(=O)Nc2ncn[nH]2)c1 6.96%
O=C1c2ccccc2C(=O)N1/N=C/c1ccc(O)c(O)c1O -97.2%
O=C1c2ccccc2C(=O)N1N=Cc1ccc2c(c1)OCO2 5.49%
COc1ccc(/C=N/N2C(=O)c3ccccc3C2=O)cc1 -3.67%
O=C1C2C3C=CC(CC3)C2C(=O)N1/N=C/c1ccccc1O (stereo not given) 3.85%
COc1cc(/C=N/N2C(=O)C3C4c5ccccc5C(c5ccccc54)C3C2=O)ccc1O (stereo not given) 4.88%
O=C1C2C3C=CC(CC3)C2C(=O)N1/N=C/c1ccc(O)cc1 (stereo not given) 1.46%
CC(NC(=O)C1CC(=O)N(c2ccc3c(c2)OCCO3)C1)c1ccccc1 (stereo not given) 10.6%
C/C(=N\NC(=O)C(c1ccncc1)N1CCOCC1)c1ccc(Br)cc1 (stereo not given) 5.86%
Cc1cccc(NC(=O)CN2C(=O)N/C(=C/c3cc(C)n(-c4cccnc4)c3C)C2=O)c1 -10.6%
COc1ccccc1C(CNC(=O)c1cccc(S(=O)(=O)N2CCCc3ccccc32)c1)N(C)C (stereo not given) 4.28%
Cc1cc(C)nc(NS(=O)(=O)c2ccc(NC(=S)NC(=O)C(C)(C)C)cc2)n1 8.49%
CC(=O)N1CCc2cc(S(=O)(=O)NCCCOC(C)C)ccc21 2.11%
CC(=O)c1ccc(S(=O)(=O)N2CCC3(CC2)CC(=O)c2ccccc2O3)cc1 14.3%
O=S(=O)(c1cccs1)N1CCN(c2ccccc2Cl)CC1 1.05%
CC(=O)Nc1ccc(NC(=O)Cn2cnc3c(nnn3Cc3ccc(F)cc3)c2=O)cc1 1.41%
c1ccc2cc(OCCOCCOc3ccc4ccccc4c3)ccc2c1 -0.76%
CN(C)CCOc1ccc2ccccc2c1 25.2%
CC1=C(C)CC2(SC1)C(=O)N(c1ccccc1)N=C2N (stereo not given) 15%
CC[C@@H](C)[C@@H](C(=O)N1CCN(C(=O)OC(C)(C)C)CC1)n1cc(CCCCNC(=O)OC(C)(C)C)nn1 7.52%
Cn1c(-c2ccc3c(c2)OCO3)cnc1NCc1cccc(O)c1 26.8%
Cn1c(-c2ccc(F)cc2)cnc1NCc1cc2c(cc1[N+](=O)[O-])OCO2 27.6%
Cn1c(-c2ccc3c(c2)OCO3)cnc1NCc1ccccc1 30.7%
Cc1ccc(CNc2ncc(-c3ccc4c(c3)OCO4)n2C)cc1 30.1%
COc1ccc(-c2cnc(NCc3cc4c(cc3[N+](=O)[O-])OCO4)n2C)cc1 28.1%
Cn1c(-c2ccc3c(c2)OCO3)cnc1NCc1ccc(Cl)cc1 27.4%
COc1ccccc1N1CCN(S(=O)(=O)c2ccc(NC(C)=O)cc2)CC1 7.69%
Cc1c(-c2ccccc2)nc2ccccc2c1C(=O)Oc1ccc([N+](=O)[O-])cc1 -7.74%
Cc1ccc(S(=O)(=O)N2CC3(O)CN(C(=O)OC(C)C)N(C(=O)OC(C)C)CC3(OC(=O)NC3CCCC3)C2)cc1 (stereo not given) 9.25%
CC(=O)Nc1ccc(S(=O)(=O)NNC(=O)c2ccc([N+](=O)[O-])cc2)cc1 1.83%
COC(=O)CN1C(=O)C(O)(CC(=O)c2ccccc2)c2ccccc21 (stereo not given) 9.4%
CC(C)(C)OC(=O)NCCCCCNC(=O)c1nc[nH]c1C(=O)NCC(=O)OCc1ccccc1 5.97%
